This is a sample that favours compounds with a hit; in the whole collection about 2.7% have one here.
Tau ThT inhib – inhibitors of human tau fibril formation, thioflavin T binding. recombinant tau K18 P301L, heparin-induced fibrillization, ThT fluorescence. Potency, µM (highest dose often 57.4 µM), actives largely listed as inhibitors. 270,000 tested, 2.1% active; also: nearly all actives have a fitted effect of over 55% in size
Target sequence (P10636 561-689 P618L limits assumed): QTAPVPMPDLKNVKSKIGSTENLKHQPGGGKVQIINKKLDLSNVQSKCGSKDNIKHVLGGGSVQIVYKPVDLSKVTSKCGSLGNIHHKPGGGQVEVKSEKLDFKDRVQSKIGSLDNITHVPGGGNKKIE
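In this qHTS, human K18 P301L tau is incubated with compound and heparin for 6 hr at 37 C, and Thioflavin T fluorescence then reports fibril load.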
FBPA coupling cs – coupling enzyme interference in Giardia aldolase counter-screen | coupling enzyme system counterscreen, AmpLite Red fluorescence | activity change, negative = inhibition, % at 58.2 µM, hits read low | 290,000 tested, 0.67% active | AID 2472; in the data active = activity change below about -30%
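Fluorescence at 525 nm excitation and 598 nm emission measured inhibition of the coupled detection system without aldolase. Compounds (at 57.5 uM final) were preincubated 10 min at room temperature with coupling enzyme reagent before a 20 min substrate/AmpLite Red step.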
Tau fluor counter – counter-screen for tau fibril formation inhibitors; tau K18 P301L Alexa594 fluorescence, heparin fibrillization; Potency, µM (series often up to 57.7 µM); 280,000 tested, 0.93% active; also: nearly all actives have a fitted effect of over 55% in size
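Human tau K18 P301L (15 uM unlabeled, 0.24 uM Alexa 594-labeled) in 100 mM sodium acetate pH 7 with 20 uM heparin, 6 hr at 37 C. ThT 30 uM added, 1 hr ambient; Alexa 594 FP and total fluorescence read at 555/632 nm.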
Tau FP inhib – inhibitors of human tau fibril formation. P10636. K18 P301L tau heparin fibrillization, Alexa594 FP, 6 h. Potency, µM (highest dose often 57.7 µM), hits mostly inhibitors. 280,000 tested, 0.39% active. AID 1468; also: nearly all actives have a fitted effect of over 55% in size
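Heparin (20 uM) drove fibril formation of recombinant tau K18 P301L, 15 uM unlabeled with 0.24 uM Alexa 594 label, for 6 hr at 37 C in 100 mM sodium acetate pH 7. Fluorescence polarization (555/632 nm) read 1 hr after 30 uM ThT.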
Each line names hits and unclear results; the compound was inactive in the other large screens; ! = not confirmed by another sample; [ ] = remark or other dose. Unless noted, calls follow the shape of the dose curve; as a rule, active = well fitted curve in the direction sought with a large enough effect; inconclusive = small, poorly fitted or top-dose-only effect, or another doubt; inactive = no such curve, though single readings can be large; an effect the other way counts as inactive or inconclusive.

COc1ccc(CN2C(=O)NC(=O)/C(=C/c3ccc([N+](=O)[O-])o3)C2=O)cc1	Tau ThT inhib 8.9µM, Tau fluor counter inconclusive, Tau FP inhib inconclusive
CCCNC(=O)c1c(N)n(Cc2ccc3c(c2)OCO3)c2nc3ccccc3nc12	Tau ThT inhib inconclusive, Tau fluor counter inconclusive, Tau FP inhib inconclusive
Cc1cccc(-n2c(O)c(/C=N/Nc3nc4c(c(=O)n(C)c(=O)n4C)n3C)c(=O)[nH]c2=S)c1	Tau ThT inhib 13µM, Tau fluor counter inconclusive, Tau FP inhib inconclusive
COC(=O)C1=CO[C@@H](C)[C@@H]2CN3CCc4c([nH]c5cc(OC)ccc45)[C@@H]3C[C@H]12	Tau ThT inhib 22µM, Tau fluor counter inconclusive
CCOC(=O)N(C)C(=O)CSP(=S)(OCC)OCC	none (no result: Tau ThT inhib, Tau fluor counter, Tau FP inhib)
C=CCNC(=S)Nc1ccc(OC(=O)Nc2ccc(Cl)c(Cl)c2)cc1	Tau ThT inhib inconclusive, Tau fluor counter inconclusive, Tau FP inhib 16µM
COc1ccc2c(c[n+](C)c3c4cc5c(cc4ccc23)OCO5)c1OC	Tau ThT inhib 13µM, FBPA coupling cs -39!, Tau fluor counter 16µM[quencher], Tau FP inhib inconclusive
O=C(Nc1ccc(Cl)c(C(F)(F)F)c1)NC1CC2CCCC(C1)N2Cc1ccccc1 (centres undefined)	Tau fluor counter inconclusive, Tau FP inhib 28µM
CC1COC2=C1C(=O)C(=O)c1c2ccc2c1CCCC2(C)C (centres undefined)	Tau ThT inhib 13µM, FBPA coupling cs -36, Tau fluor counter inconclusive, Tau FP inhib inconclusive
NC(Cc1ccc(N(CCCl)CCCl)cc1)C(=O)O (centres undefined)	Tau ThT inhib 28µM, Tau fluor counter inconclusive, Tau FP inhib inconclusive
C[C@@H](NC(=O)[C@@H](N)Cc1ccc(O)cc1)C(=O)NCC(=O)N(C)[C@@H](Cc1ccccc1)C(=O)NCCO	none (no result: Tau ThT inhib, Tau fluor counter, Tau FP inhib)
Cc1ccc(S(=O)(=O)c2nnn3c2nc(N2CCC(C(N)=O)CC2)c2cc(Cl)ccc23)cc1C	Tau ThT inhib inconclusive, Tau fluor counter inconclusive (no result: FBPA coupling cs)
CCCCC/C=C\C/C=C\C/C=C\C/C=C\CCCC(=O)N(Cc1ccc(O)c(Cl)c1)Cc1ccc(O)c(Cl)c1	none
Cc1cc(C=C2C(=O)N(C)C(=S)N(C)C2=O)c(C)n1C1CCCCC1	Tau ThT inhib inconclusive
Cc1ccc2c(c1)CC1(CN2C)C(=O)NC(=O)N(CCC2=CCCCC2)C1=O (centres undefined)	Tau ThT inhib 25µM, Tau FP inhib inconclusive
N#CC1=C(N)Oc2n[nH]c(-c3cccs3)c2C1c1ccco1 (centres undefined)	Tau ThT inhib 16µM, FBPA coupling cs -31, Tau fluor counter inconclusive, Tau FP inhib inconclusive
Cc1ccc(N2C(=O)NC(=O)/C(=C\C=C\c3ccco3)C2=O)cc1C	Tau ThT inhib 13µM, Tau FP inhib inconclusive
COc1ccc(S(=O)(=O)NCCc2sc3nc(-c4ccc(C)cc4)nn3c2C)cc1F	Tau FP inhib inconclusive (no result: FBPA coupling cs)
CC(C)CCNC(=O)c1c(N)n(Cc2ccc3c(c2)OCO3)c2nc3ccccc3nc12	Tau ThT inhib inconclusive, FBPA coupling cs -33, Tau fluor counter inconclusive, Tau FP inhib inconclusive
COCCNC(=O)c1c(N)n(CCC(C)C)c2nc3ccccc3nc12	FBPA coupling cs -36, Tau fluor counter inconclusive
Nc1nnc(Sc2ncccc2[N+](=O)[O-])s1	Tau ThT inhib inconclusive
Cc1ccc(F)cc1NC(=O)c1ccc(Cn2nc(N3CCN(c4ccccc4)CC3)ccc2=O)o1	Tau ThT inhib inconclusive (no result: FBPA coupling cs)
CC1=CC[C@@H]2[C@@H](C1)c1c(O)cc(CC#CCCCNS(C)(=O)=O)cc1OC2(C)C	Tau ThT inhib inconclusive, Tau fluor counter inconclusive
Cc1cc([N+](=O)[O-])c(Cl)cc1NC(=O)C(C)C	none
O=C(O)c1ccccc1S	Tau ThT inhib inconclusive
CCc1ccccc1N1C(=O)N(Cc2ccccc2C)c2ccccc2S1(=O)=O	Tau FP inhib inconclusive (no result: FBPA coupling cs)
Cc1ccc(OCC(=O)N/N=C\c2ccc(O)c([N+](=O)[O-])c2)c([N+](=O)[O-])c1	Tau ThT inhib 13µM
CN1CCN(c2ccc(/C=C3\C(=O)NC(=S)N(c4cccc(Br)c4)C3=O)o2)CC1	Tau ThT inhib 16µM
CCOC(=O)[C@]1(C#N)[C@@H]2C=CC(C(C)=O)=CN2[C@@H](C(N)=O)[C@@H]1c1ccsc1	Tau ThT inhib 32µM, Tau FP inhib inconclusive
COc1ccc2c(c1)CCC1[C@@H]2CCC2(C)[C@@H](NCCCCCCN3C(=O)C=CC3=O)CC[C@@H]12 (some centres undefined)	Tau ThT inhib inconclusive
COc1cc2c(cc1OC)-c1c(OC)c(OC)cc3c1[C@H](C2)N(C)CC3	Tau ThT inhib inconclusive, FBPA coupling cs -34
COc1ccc2c(c1)c(C(=O)O)c(C)n2CC(C)C	none
CNc1ccc2oc(C[C@@H]3OC4(CC[C@@H]3C)O[C@H]([C@@H](C)C(=O)c3ccc[nH]3)[C@H](C)C[C@H]4C)nc2c1C(=O)O (some centres undefined)	Tau ThT inhib 32µM, Tau fluor counter inconclusive, Tau FP inhib inconclusive (no result: FBPA coupling cs)
C[C@@H]1CC[C@H]2[C@H](C)[C@H]3CC[C@@]4(O)[C@@H]5CC(=O)[C@H]6CC(=O)CC[C@]6(C)[C@H]5C[C@H]4[C@@H]3CN2C1	none (no result: Tau ThT inhib, Tau fluor counter, Tau FP inhib)
c1ccc(-c2cc3c(nc2-c2ccccc2)CCNC3)cc1	none
Cc1cc(C=C2C(=O)NC(=S)NC2=O)c(C)n1C1CCCC1	Tau ThT inhib 16µM
COc1ccc2o/c(=N\O)c(C(=O)Nc3ccc(C)cc3)cc2c1	Tau ThT inhib 16µM
Cc1ccc(/C=C2/C(=O)NC(=O)N(Cc3ccc(F)cc3)C2=O)o1	none (no result: Tau ThT inhib)
Cn1c(=O)c2c(nc(N/N=C/c3c(O)n(C4CCCCC4)c(=S)[nH]c3=O)n2C)n(C)c1=O	Tau ThT inhib 16µM, Tau fluor counter inconclusive, Tau FP inhib inconclusive
CN1/C(=C\C=C\C2=[N+](C)c3ccc4ccccc4c3C2(C)C)C(C)(C)c2ccccc21	Tau ThT inhib 1.4µM, Tau fluor counter 0.32µM[fluorescent], Tau FP inhib inconclusive (no result: FBPA coupling cs)
N#C/C(=C\c1ccc(O)c(O)c1)C(=O)NCCCNC(=O)/C(C#N)=C/c1ccc(O)c(O)c1	Tau ThT inhib 10µM, Tau fluor counter inconclusive (no result: FBPA coupling cs)
CN1C(=O)C(=Cc2ccc(N3CCOCC3)o2)C(=O)N(C)C1=S	Tau ThT inhib inconclusive
CCOc1cc(/C=N/NC(=O)c2cccs2)ccc1OC(=O)N1CCOCC1	Tau ThT inhib inconclusive
CN1C(=O)/C(=C\c2ccc(N3CCCCC3)o2)C(=O)NC1=S	Tau ThT inhib inconclusive
CCCCNC(=O)Oc1c(Br)cc2sc(=O)oc2c1Br	Tau fluor counter inconclusive, Tau FP inhib inconclusive (no result: Tau ThT inhib)
N#CC1=C(N)Oc2n[nH]c(-c3cccs3)c2C1c1ccsc1 (centres undefined)	Tau ThT inhib 13µM, Tau FP inhib inconclusive
Cc1c(CCC(=O)N2CCCCC2)c(=O)oc2cc3occ(C(C)(C)C)c3cc12	Tau ThT inhib inconclusive (no result: FBPA coupling cs)
CNc1ccc2oc(C[C@H]3O[C@@]4(CC[C@H]3C)O[C@H]([C@H](C)C(=O)c3ccc[nH]3)[C@H](C)C[C@H]4C)nc2c1C(=O)O	Tau ThT inhib inconclusive, Tau fluor counter inconclusive
CSc1cccc(NC(=O)C2CCN(C(=O)c3cnn(-c4ccccc4)c3-n3cccc3)CC2)c1	Tau fluor counter inconclusive (no result: FBPA coupling cs)
O=C1C(=O)c2cccc3cccc1c23	none
C=C1C(=O)O[C@@H]2C[C@@H](C)[C@@H]3C4OC4C(=O)[C@@]3(C)[C@@H](O)[C@H]12 (some centres undefined)	Tau ThT inhib 13µM, Tau FP inhib 7.9µM
O=C(N/N=C/c1c(O)n(CCC2=CCCCC2)c(=S)[nH]c1=O)c1ccccc1	Tau ThT inhib 25µM, Tau fluor counter inconclusive, Tau FP inhib inconclusive
CCCCNC(=O)c1c(N)n(CCCOC)c2nc3ccccc3nc12	Tau ThT inhib inconclusive, FBPA coupling cs -39, Tau fluor counter inconclusive
